From PubChem
aSyn UTR act: Activators working through SNCA 5'UTR binding (MLPCN); AID 1814; alpha-synuclein 5'UTR reporter, activators screen; activity score, % (tested at 7.5 µM), hits read low; 300,000 tested, 7.1% active; in the data active = activity score below about -60%
* hit, by the source's call. These entries were drawn from the full list.

SMILES | aSyn UTR act
O=C(COC(=O)c1ccc(Cl)nc1)c1ccc2c(c1)OCCO2 | -71*
Fc1ccc2nc(Nc3nc4cc5c(cc4s3)OCO5)sc2c1 | -232*
Oc1ccc(/C=N/Nc2ccnc3cc(Cl)ccc23)c(O)c1 | -227*
Cc1csc(Nc2ccccc2)[n+]1-c1ccccc1 | -69*
COc1cc(/C=N\Nc2nc3ccccc3o2)cc(OC)c1OC | -186*
COc1ccc(Cc2nn3c(-c4ccccc4Br)nnc3s2)cc1 | 37
COC(=O)c1ccc(N2CCC(C)CC2)c(N)c1 | -99*
Cc1[nH]c2ccc(C(=O)N3CCCCC3)cc2c1C | -112*
Cc1cc(C)c2c(CCl)cc(=O)oc2c1 | 91
COc1ccc(C(=O)N2CCc3ccc(NC(=O)c4ccccn4)cc3C2)cc1F | -101*
CCCN1C(=O)c2cc(C(=O)NC3CCCCCC3)ccc2C1O (stereo unspecified) | -81*
CC1CC1C(=O)OCC(=O)NC(=O)NC12CC3CC(CC(C3)C1)C2 (stereo unspecified) | -118*
O=C(Nc1ccon1)c1ccc(N2CCCCC2)c([N+](=O)[O-])c1 | -143*
CC(C)C(=O)Nc1ccc(NC(=O)c2cc3ccccc3o2)cc1 | -90*
Cc1n[nH]c(=S)n1/N=C/c1ccc(OCc2ccc(Cl)cc2)cc1 | -99*
O=C(CCC1CCCN(C(=O)c2ccc3c(c2)OCCO3)C1)NCc1ccccc1F (stereo unspecified) | -66*
Cc1ccc(CNC(=O)NC2CCCCC2)cc1 | -92*
COc1ccc([C@H]2CC(=O)c3c(O)cc(O)cc3O2)cc1O | -93*
COC(=O)Cc1[nH]n(-c2nc3ccccc3s2)c(=O)c1C(C)=Nc1ccc(C)cc1 | 98
Cc1cccc(NC(=O)c2ccccc2O)c1C | -174*
CCCOC(=O)Nc1ccc(N2CCCCC2)cc1 | -67*
O=C(O)c1ccc(N/N=C2/CCCc3ccccc32)cc1 | -82*
CCCCCCN1C=CC(=C2C(=O)c3ccccc3C2=O)C=C1 | 107
Oc1c(C=Nc2ccccc2Cl)[nH]c2ccccc12 | -101*
Brc1ccccc1-n1nnc(-c2nccs2)n1 | -97*
SMILES | aSyn UTR act
CCCCOc1ccc2c(c1)C(=O)c1cc(O)ccc1-2 | -209*
Cn1c(SCC(=O)c2ccccc2)nnc1-c1cnccn1 | -67*
Cc1ccsc1/C=N/NC(=O)c1ccccn1 | -151*
CCCS/C(N)=N/N=C/c1ccccc1O | -198*
Cc1cc(C(=O)Nc2sc3c(c2C#N)CCCC3)no1 | -81*
COc1ccc(NC(=O)c2cccc(OS(=O)(=O)N(C)C)c2)cc1 | -116*
COc1ccc(N2CCN(c3cnc4ccccc4n3)CC2)cc1 | -101*
c1ccc(N2CCN(c3nc4cc5c(cc4s3)OCCO5)CC2)cc1 | -157*
O=C(CCSc1ccccc1)Nc1nc2c(s1)CCCC2 | -86*
Cc1cc(=O)n(C(NC(=O)c2ccccc2)C(=O)c2ccccc2)cn1 (stereo unspecified) | -84*
COc1ccc2nc3sc(C(=O)NCCN4CCc5ccccc5C4)cc3cc2c1 | -69*
COCC(C)n1c(C)cc(C(=O)CSc2ncccn2)c1C (stereo unspecified) | -76*
CC1=NC(=O)C(N=Nc2cccc(O)c2)N1c1ccccc1 (stereo unspecified) | -260*
COCCCNC(=S)Nc1ccc(C)cc1[N+](=O)[O-] | -75*
O=C(Nc1ccc(Cl)c(Cl)c1)Nc1ccon1 | -69*
CCN(CC)CCNC(=O)c1ccc(NC(=O)c2ccc(S(=O)(=O)N3CCCCCC3)cc2)cc1 | -64*
O=c1[nH][nH]c(-c2ccccc2O)c1C(C[N+](=O)[O-])c1ccc(Br)cc1 (stereo unspecified) | -95*
CCOC(=O)N/N=C\c1ccc(OC/C=C/c2ccccc2)cc1 | -73*
O=C(N/N=C1\CCCc2ccccc21)c1ccc([N+](=O)[O-])cc1 | -82*
Cc1ccnc(NC(=S)NC(=O)/C=C/c2ccco2)c1 | -334*
O=C(Nc1nc2ccc(Cl)cc2s1)c1ccc(Br)o1 | -237*
Cc1occc1C(=O)Nc1cccc2ccccc12 | -172*
CC(C)(C)c1ccc(OCC(=O)N2CCCCCC2)c(Br)c1 | -144*
CN(C(=O)c1ccncc1)c1nnc(-c2ccccn2)s1 | -66*
CN(C)CC(CCC(CN(C)C)C(O)(c1ccccc1)c1ccccc1)C(O)(c1ccccc1)c1ccccc1 (stereo unspecified) | 101
SMILES | aSyn UTR act
O=S(=O)(c1ccc(NC(=S)Nc2ccc3c(c2)OCO3)cc1)N1CCOCC1 | -227*
Cc1nc(-c2cccc(N)c2)cs1 | -63*
CC(C)n1cnc2cc(NCc3nc4ccccc4n3C)ccc21 | -115*
O=C(Nc1ccccc1)c1nnsc1S(=O)c1ccc(Cl)cc1 (stereo unspecified) | -103*
Cc1cc(O)c(C(=O)/C=C/c2ccc(C(C)C)cc2)c(=O)o1 | -129*
Cc1cc(/C=C(\C#N)c2nc3ccccc3[nH]2)c(C)n1C | -224*
c1ccc(-c2noc(C34CC5CC(CC(C5)C3)C4)n2)nc1 | -209*
CC(C)C1COC(c2cccc3ccccc23)=N1 (stereo unspecified) | -115*
Oc1ccc(CN2CCc3ccccc3C2)c2cccnc12 | 103
O=C(CN1CC[n+]2c(-c3cccs3)csc21)c1ccc(-c2ccccc2)cc1 | -65*
O=C(Nc1ccc(Cl)c(Cl)c1)Nc1nccs1 | -64*
CC1=NN(c2ccccc2)C(=O)/C1=C/c1c(O)n(-c2ccc(F)c(Cl)c2)[nH]c1=O | -105*
CC(=O)Nc1ccc(N/C=C/C(=O)c2ccco2)cc1 | -323*
C=CCOC(=O)/C(=C/c1cccc2ccccc12)NC(=O)c1ccccc1 | -258*
O=C(/C=C/c1ccc(Cl)cc1)N1CCOCC1 | -76*
COc1ccc(CNc2ccc3c(c2)CCC3)cc1Br | -105*
Cc1ccc(Cl)c(N/C=C/C(=O)c2ccccc2)c1 | -144*
CSc1cccc(NC(=O)COc2ccccc2C)c1 | -85*
Nc1ccc(NC(=O)NC2CCCCC2)cc1[N+](=O)[O-] | -161*
O=C1c2cccc3c(O)ccc(c23)C(=O)N1c1ccc(Cl)cc1 | -141*
Cc1ccc2c(C(=O)CSc3ccccc3)c(C)[nH]c2c1 | -109*
COc1ccc(CNc2ncccc2[N+](=O)[O-])cc1 | -80*
COCCn1c(C)cc(C(=O)CSc2nc3ccccc3s2)c1C | 53
COC(=O)C1(C)CCC(C(=O)Nc2ccccc2)C1(C)C (stereo unspecified) | 62
CC(=O)Nc1ccc(/C=C/c2noc(-c3ccccc3O)n2)cc1 | -163*
SMILES | aSyn UTR act
Cn1c(/C(C#N)=C/c2ccc(O)cc2)nc2ccccc21 | -126*
CN(C)CCNc1ncnc2c1cnn2-c1ccc(Cl)cc1 | -93*
O=C(Nc1ccc2c(c1)CCC2)c1ccccc1Br | -129*
CN(C)c1ccc(-c2ccc3c(=O)c4ccccc4n(C)c3c2)cn1 | -106*
COc1ccc2c(c1)[nH]c1c(=O)n(Cc3ccco3)cnc12 | -65*
S=c1nc(-c2ccccc2)[nH]n1-c1ccccc1 | -143*
CC(=O)Nc1cccc(C(=O)/C=C/c2ccc[nH]2)c1 | -90*
CCCCOC(=O)Nc1ccc(C(N)=O)cc1 | -94*
Clc1ccc(/C=N/Nc2nc(Cl)nc3ccccc23)cc1 | -172*
Nc1c(-c2cccs2)cnc2c(-c3ccc(F)cc3)cnn12 | -165*
CCN(CC)CC#CC(OC)(c1ccccc1)c1ccccc1 | -81*
Cc1cc(C)nc(SCC(=O)NC2=NN=C(c3ccc(Br)cc3)CS2)n1 | -74*
Cc1cccc(C(=O)Nc2cccc(OC(=O)c3cccc(C)c3)c2)c1 | -115*
